High-throughput results as filed in PubChem.
Pf growth 48h: P. falciparum growth inhibition at 48 hours (one generation) | P. falciparum luciferase growth in erythrocytes, 48 h | Potency, µM (series often up to 28.7 µM), without a hit: top-dose activity change, negative = inhibition, usual class: inhibitors | 5.9% of 310,000 active | AID 504832; further: potency means the concentration at half of the fitted maximal effect
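A one-generation exposure of luciferase-tagged malaria parasites in RPMI 1640/Albumax erythrocyte culture, 37 C and 5% CO2. Inhibition is inferred from decreased luminescence after adding detection reagent.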
HCV inhibitor: HCV inhibition; Huh7.5.1 HCVcc-Cre infection, luciferase reporter, 44 h; Potency, µM (doses to about 41.8 µM), for the others: at the highest dose activity change, negative = inhibition, most hits filed as inhibitors; 3.4% of 340,000 active; AID 651820; further: potency means the concentration at half of the fitted maximal effect
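Infectious HCV cell culture screen: compound-treated cells (1,000/well, pre-plated 4 h) are infected with HCVcc-Cre at roughly 0.5 moi and grown 44 h. Infection is quantified by luciferase signal after 15 min substrate incubation at room temperature.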
HCMV inh: human cytomegalovirus inhibition; HFF cells, HCMV-luciferase reporter, 72 h; hits give low values; activity change, negative = inhibition, % at 57.5 µM; 4.5% of 410,000 active; in the data active means activity change below about -60%; inconclusive means no clear call, values can overlap the other calls; inactive means above about -39%
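HFF cells seeded 16 h at 37C, treated with compounds, infected with luciferase-reporter HCMV at MOI 1 PFU/cell; luciferase read at 72 h post infection, normalized to buffer-only and Salinomycin controls.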
LASV entry inh: blocks Lassa virus binding to or entry into cells. Potency, µM (top dose mostly 37.9 µM), inactives show at the highest dose activity change, negative = inhibition, usual class: inhibitors. AID 540256. 1.2% of 300,000 active. Lassa virus pseudotype entry inhibition, cell reporter; calls by dose curve; tested in HEK293 cells; further: potency means the concentration at half of the fitted maximal effect; nearly all actives have a fitted effect of over 50% in size
Marburg entry inh: inhibitors of Marburg virus binding or cell entry; Marburg virus pseudotyped entry inhibition, cell reporter; Potency, µM (top dose mostly 37.8 µM), for the others: at the top dose activity change, negative = inhibition, usual class: inhibitors; 1.8% of 300,000 active; AID 540276; calls by dose curve; tested in HEK293 cells; further: potency means the concentration at half of the fitted maximal effect
Pf growth 96h: P. falciparum growth inhibition at 96 hour, primary screen for plastid delayed-death inhibitors. P. falciparum luciferase reporter growth, 96 h. Potency, µM (doses to about 28.7 µM), inactives show at the top dose activity change, negative = inhibition, usual class: inhibitors. 6.9% of 320,000 active; further: potency means the concentration at half of the fitted maximal effect
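Infected RBCs, 2% Hct / 0.05% parasitemia final; luciferase-reporter P. falciparum; cpd 96 h, 37 C, 5% CO2; luciferase detection reagent; luminescence.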
Starred values were filed as active, the others as inactive; ? = inconclusive; · = no result given; [ ] = dose if it differs, or a comment. Most compounds without a hit are left out; they make up all but 14% or so of the library. Unless noted, the call rests on the fitted dose curve; in most records, active means well fitted inhibition curve with a large enough effect; inconclusive means small, poorly fitted or top-dose-only effect, or another doubt; inactive means no such curve, though single readings can be large or run the other way. On the % scale 0 is the no-effect control and ±100 the full control effect.

SMILES | Pf growth 48h | HCV inhibitor | HCMV inh | LASV entry inh | Marburg entry inh | Pf growth 96h
COC(=O)c1ccc(C23CC4(C2)[C@H](CN(Cc2ccc(C(F)(F)F)cc2)[C@@H]4c2ccccc2)C3c2ccc(C(F)(F)F)cc2)cc1 (stereo partly drawn) | ? | · | · | · | · | 10µM*
COc1ccc(-c2noc(CCCC(=O)NC3CCCCC3)n2)cc1 | 3% | ? | -72* | -30%[46.1 µM] | ? | -7%
COc1ccc(C)cc1S(=O)(=O)N(CC(=O)Nc1cccc([N+](=O)[O-])c1)c1ccc(C)c(C)c1 | 13µM* | 6% | -23 | 0% | ? | 17%
O=c1oc2ccccc2c(N2CCCC2)c1[N+](=O)[O-] | 30% | 0% | -94* | -19%[46.1 µM] | 4%[46.1 µM] | 3%
CC(C)CC1C(=O)N(Cc2cn(CCC3OCCO3)nn2)CCS(=O)(=O)N1Cc1ccc(-c2ccncc2)cc1 (stereo not drawn) | · | · | -15 | · | ? | ·
CN(C)C(=O)c1ccc(-n2cnc3ccccc3c2=O)cc1 | -18%[5.75 µM] | 10% | 57 | 9%[46.1 µM] | -15%[46.1 µM] | 12µM*
O=C(CCS(=O)(=O)c1cccc2nonc12)Nc1ccc(F)cc1F | · | · | ? | 26%[46.1 µM] | · | ·
O=C(CCC(=O)Nc1ccc(F)cc1)N/N=C/c1cccc(Br)c1 | 29% | -7% | 22 | ? | ? | -17%
COc1cccc(OC)c1C(=O)Nc1ccc(NC(=O)c2ccco2)cc1 | 29% | 15% | · | 0% | 9% | ?
COc1ccc(-c2cc(C(=O)Nc3ccc(C(N)=O)cc3)c3ccccc3n2)cc1OC | ? | ? | -92* | -21% | ? | 3.7µM*
Cc1cccc(COC[C@H](Cc2ccccc2)N2CCN(C(=O)c3cccc(Cl)c3)CCC2=O)c1 | · | · | 5 | · | · | ·
COC(=O)C1=C(c2ccccc2)C[C@@H]2CC[C@H]1N2C(=O)NC1CC1 | · | 9% | -14 | · | · | ·
COc1ccc(S(=O)(=O)CC2(O)CCN(C(=O)CC(C)C)CC2)cc1 | 9.3µM* | 7% | ? | -11% | ? | 8%
CCc1ccc(N2C(=O)NC(=O)/C(=C\C=C\c3ccco3)C2=O)cc1 | 20% | ? | -77* | · | · | -1%
CCCc1cc(N2CCC(C(N)=O)CC2)nc(-c2ccccc2)n1 | 5.2µM* | -2% | -18 | 8% | 0%[46.1 µM] | 23%
C[C@H]1CN(c2ccccc2)C(=O)[C@H]1CC(=O)Nc1ccc(Br)cc1 | · | · | · | -4%[46.1 µM] | · | ·
Cc1ccc(O)c(C(=O)c2cnn(C(=O)COc3ccc(Cl)cc3)c2)c1 | 15% | -1% | -61* | -15% | -1% | 9%
Cc1ccc(S(=O)(=O)NN=Cc2ccco2)cc1 | · | · | -30 | · | · | ·
Cc1ccc(S(=O)(=O)Nc2ccc3nc(-c4cccc(Cl)c4)oc3c2)cc1 | · | · | ? | ? | 9%[46.1 µM] | ·
Cc1cccc(N2CCN(c3nc4ccccc4c4nnc(C)n34)CC2)c1C | · | · | 5 | ? | -14%[46.1 µM] | ·
Fc1ccc(CNc2nc3c(-c4ccc(F)cc4)nnn3c3ccccc23)cc1 | · | · | 35 | 10%[46.1 µM] | 21%[46.1 µM] | ·
CC1CCCCN1S(=O)(=O)c1ccc(NC(=O)c2cccs2)cc1 (stereo not drawn) | 15µM* | ? | -25 | ? | -10% | ?
O=C(O)COc1ccc(/C=N/NC(=O)Cc2ccc(Cl)cc2)cc1 | ? | 3% | -101* | -6%[46.1 µM] | ? | -21%
O=C(COc1nsnc1N1CCOCC1)Nc1ccc(Cl)cc1 | 11% | -7% | -10 | · | · | -7%
CCCCNc1c(-c2ccc(-c3ccc(C(C)=O)cc3)c(OC)c2)nc2cnccn12 | 9.3µM* | ? | · | · | · | ?
COc1ccc(/C=N/n2c(SC)nnc2-c2ccccc2)cc1C | 6% | -11% | -9 | ? | ? | -5%
O=C(Nc1ccsc1C(=O)NC1CCCCC1)c1ccccc1 | 7.4µM* | -4% | -16 | -24% | -6% | ?
Cc1c(C(=O)Nc2ccccc2Cl)sc2ncnc(N(C)C3CCCCC3)c12 | · | · | -16 | 4%[46.1 µM] | · | ·
